According to PubChem BioAssay AID1159580 (chemical genetic matrix, 2015):
About 2,000 (36%) of roughly 5,500 compounds were called active. Inconclusive results (about 18%) are left out. Cut-off read from the data, not from the text of the source: active = normalized growth mostly below about 0.91 (no sharp cut-off); inconclusive = no clear call, values can overlap the other calls; inactive = mostly above about 0.92. The list shows a part of the results.

Assay: chemical genetic growth profiling, strain panel (AID 1159580);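 note: tested at 20 µM; growth read once vehicle control cultures reached saturation at 30 °C; 1 = growth at the plate median or of vehicle wells; lower values mean less growth of the strain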
Conditions: growth OD

Measured: normalized growth

S=P(N1CC1)(N1CC1)N1CC1
inactive: S. cerevisiae deletion strains, locus YKL009W, strain mrt4, stronger effect = lower value 0.99 | S. cerevisiae deletion strains, locus YKL068W, stronger effect = lower value 1.01 | S. cerevisiae deletion strains, locus YKL085W, strain MDH1 (second series), stronger effect = lower value 0.997 | S. cerevisiae deletion strains, locus YKL085W, strain MDH1, stronger effect = lower value 0.997 | S. cerevisiae deletion strains, locus YKL160W, strain elf1, stronger effect = lower value 1.01 | S. cerevisiae deletion strains, locus YKL190W, strain CNB1, stronger effect = lower value 1 | S. cerevisiae deletion strains, locus YKR001C, strain vps1, stronger effect = lower value 0.994 | S. cerevisiae deletion strains, locus YKR026C, strain gcn3, stronger effect = lower value 0.976 | S. cerevisiae deletion strains, locus YKR091W, strain srl3, stronger effect = lower value 1 | S. cerevisiae deletion strains, locus YLL001W, strain dnm1, stronger effect = lower value 1 | S. cerevisiae deletion strains, locus YLL026W, stronger effect = lower value 1 | S. cerevisiae deletion strains, locus YLL041C, strain sdh2, stronger effect = lower value 1.01 | S. cerevisiae deletion strains, locus YLR027C, strain aat2, stronger effect = lower value 1.01 | S. cerevisiae deletion strains, locus YLR039C, strain RIC1, stronger effect = lower value 1.03 | S. cerevisiae deletion strains, locus YLR058C, strain SHM2, stronger effect = lower value 1.01 | S. cerevisiae deletion strains, locus YLR102C, strain apc9, stronger effect = lower value 1.01 | S. cerevisiae deletion strains, locus YLR113W, strain HOG1, stronger effect = lower value 0.995 | S. cerevisiae deletion strains, locus YLR221C, strain rsa3, stronger effect = lower value 0.996 | S. cerevisiae deletion strains, locus YLR258W, strain gsy2, stronger effect = lower value 1.01 | S. cerevisiae deletion strains, locus YLR262C, strain YPT6 (second series), stronger effect = lower value 1.02 | S. cerevisiae deletion strains, locus YLR262C, strain YPT6, stronger effect = lower value 1.02 | S. cerevisiae deletion strains, locus YLR268W, strain sec22, stronger effect = lower value 0.989 | S. cerevisiae deletion strains, locus YLR320W, strain mms22, stronger effect = lower value 0.994 | S. cerevisiae deletion strains, locus YLR330W, strain CHS5, stronger effect = lower value 1.01 | S. cerevisiae deletion strains, locus YLR342W, strain FKS1 (second series), stronger effect = lower value 1.03 | S. cerevisiae deletion strains, locus YLR342W, strain FKS1, stronger effect = lower value 1.01 | S. cerevisiae deletion strains, locus YLR357W, strain rsc2, stronger effect = lower value 1.03 | S. cerevisiae deletion strains, locus YLR370C, strain arc18, stronger effect = lower value 1.01 | S. cerevisiae deletion strains, locus YLR371W, strain rom2, stronger effect = lower value 1.01 | S. cerevisiae deletion strains, locus YLR384C, strain iki3, stronger effect = lower value 0.994 | S. cerevisiae deletion strains, locus YLR418C, strain cdc73, stronger effect = lower value 0.977 | S. cerevisiae deletion strains, locus YML016C, strain PPZ1, stronger effect = lower value 1 | S. cerevisiae deletion strains, locus YML032C, strain rad52, stronger effect = lower value 1 | S. cerevisiae deletion strains, locus YML120C, strain ndi1, stronger effect = lower value 1.01 | S. cerevisiae deletion strains, locus YML124C, strain tub3, stronger effect = lower value 1 | S. cerevisiae deletion strains, locus YMR058W, strain fet3, stronger effect = lower value 1.02 | S. cerevisiae deletion strains, locus YMR078C, strain ctf18, stronger effect = lower value 1 | S. cerevisiae deletion strains, locus YMR125W, strain sto1, stronger effect = lower value 1 | S. cerevisiae deletion strains, locus YMR129W, stronger effect = lower value 1.01 | S. cerevisiae deletion strains, locus YMR205C, strain PFK2, stronger effect = lower value 1.01 | S. cerevisiae deletion strains, locus YMR223W, strain ubp8, stronger effect = lower value 1 | S. cerevisiae deletion strains, locus YMR231W, strain pep5, stronger effect = lower value 0.993 | S. cerevisiae deletion strains, locus YMR263W, strain SAP30, stronger effect = lower value 1.02 | S. cerevisiae deletion strains, locus YMR307W, strain GAS1, stronger effect = lower value 1.04 | S. cerevisiae deletion strains, locus YNL067W, strain RPL9B, stronger effect = lower value 1.01 | S. cerevisiae deletion strains, locus YNL071W, strain lat1, stronger effect = lower value 1.02 | S. cerevisiae deletion strains, locus YNL128W, strain TEP1, stronger effect = lower value 1.01 | S. cerevisiae deletion strains, locus YNL153C, strain GIM3, stronger effect = lower value 0.997 | S. cerevisiae deletion strains, locus YNL183C, strain NPR1, stronger effect = lower value 0.932 | S. cerevisiae deletion strains, locus YNL209W, strain ssb2, stronger effect = lower value 1.02 | S. cerevisiae deletion strains, locus YNL233W, strain BNI4, stronger effect = lower value 0.998 | S. cerevisiae deletion strains, locus YNL248C, strain rpa49, stronger effect = lower value 0.999 | S. cerevisiae deletion strains, locus YNL250W, strain rad50, stronger effect = lower value 0.995 | S. cerevisiae deletion strains, locus YNL271C, strain bni1, stronger effect = lower value 1.01 | S. cerevisiae deletion strains, locus YNL298W, strain CLA4, stronger effect = lower value 1.02 | S. cerevisiae deletion strains, locus YNL307C, strain MCK1, stronger effect = lower value 1.01 | S. cerevisiae deletion strains, locus YNL322C, strain KRE1 (second series), stronger effect = lower value 1.01 | S. cerevisiae deletion strains, locus YNL322C, strain KRE1, stronger effect = lower value 1.01 | S. cerevisiae deletion strains, locus YNR049C, strain mso1, stronger effect = lower value 1.01 | S. cerevisiae deletion strains, locus YNR052C, strain pop2, stronger effect = lower value 1 | S. cerevisiae deletion strains, locus YOL006C, strain TOP1, stronger effect = lower value 1.04 | S. cerevisiae deletion strains, locus YOL012C, strain htz1 0.982 | S. cerevisiae deletion strains, locus YOL147C, strain pex11, stronger effect = lower value 1.04 | S. cerevisiae deletion strains, locus YOR001W, strain rrp6, stronger effect = lower value 1.01 | S. cerevisiae deletion strains, locus YOR061W, strain CKA2, stronger effect = lower value 1.01 | S. cerevisiae deletion strains, locus YOR069W, strain VPS5, stronger effect = lower value 0.992 | S. cerevisiae deletion strains, locus YOR070C, strain gyp1, stronger effect = lower value 1.01 | S. cerevisiae deletion strains, locus YOR080W, strain dia2, stronger effect = lower value 1 | S. cerevisiae deletion strains, locus YOR083W, strain WHI5, stronger effect = lower value 0.997 | S. cerevisiae deletion strains, locus YOR106W, strain vam3, stronger effect = lower value 0.997 | S. cerevisiae deletion strains, locus YOR136W, strain idh2, stronger effect = lower value 1 | S. cerevisiae deletion strains, locus YOR144C, strain elg1, stronger effect = lower value 1.01 | S. cerevisiae deletion strains, locus YOR184W, strain ser1, stronger effect = lower value 1.01 | S. cerevisiae deletion strains, locus YOR231W, strain MKK1, stronger effect = lower value 1 | S. cerevisiae deletion strains, locus YOR265W, strain rbl2, stronger effect = lower value 1.01 | S. cerevisiae deletion strains, locus YOR270C, strain vph1, stronger effect = lower value 1.01 | S. cerevisiae deletion strains, locus YOR290C, strain snf2, stronger effect = lower value 1.01 | S. cerevisiae deletion strains, locus YOR316C, strain cot1, stronger effect = lower value 1 | S. cerevisiae deletion strains, locus YPL051W, strain arl3, stronger effect = lower value 1.01 | S. cerevisiae deletion strains, locus YPL055C, strain LGE1, stronger effect = lower value 0.989 | S. cerevisiae deletion strains, locus YPL078C, strain atp4, stronger effect = lower value 1.01 | S. cerevisiae deletion strains, locus YPL106C, strain sse1, stronger effect = lower value 1.02 | S. cerevisiae deletion strains, locus YPL240C, strain hsp82, stronger effect = lower value 0.996 | S. cerevisiae deletion strains, locus YPL241C, strain CIN2, stronger effect = lower value 0.991 | S. cerevisiae deletion strains, locus YPL256C, strain CLN2, stronger effect = lower value 0.991 | S. cerevisiae deletion strains, locus YPR119W, strain clb2, stronger effect = lower value 1.01 | S. cerevisiae deletion strains, locus YPR141C, strain kar3, stronger effect = lower value 0.996 | S. cerevisiae deletion strains, locus YPR163C, strain tif3, stronger effect = lower value 1 | S. cerevisiae deletion strains, locus YPR167C, strain met16, stronger effect = lower value 0.992 | S. cerevisiae deletion strains, strain wtn01, stronger effect = lower value 0.983 | S. cerevisiae strains, strain wild type, stronger effect = lower value 1.01
